Experimental data reported in PubChem BioAssay.
Active and inactive are the calls of the source.

Assays:
[1] = binders of probe aFSTL3 on microarray, primary screen, stem cell growth factor project, biochemical, small-molecule microarray, fluorescence 635/667 (AID 1064); details: higher = more signal;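 further: measures binding of the biotinylated anti-FSTL3 antibody to printed compounds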
[2] = binders from COS7 lysate, DM2A8 probe, primary screen, torsin A project, cell lysate, small-molecule microarray, fluorescence 635/667 (AID 1065); details: higher = more signal, COS7 lysate expressing mutant human TOR1A
[3] = binders of probe aFGF2 on microarray, primary screen, stem cell growth factor project, biochemical, small-molecule microarray, fluorescence 635/667 (AID 1067); details: higher = more signal;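 further: measures binding of biotinylated aFGF2 protein to printed compounds on slides; z-score merges feature fluorescence and signal-to-noise across triplicate slides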
[4] = binders of probe aFGF10 on microarray, primary screen, stem cell growth factor project, biochemical, small-molecule microarray, fluorescence 635/667 (AID 1071); details: higher = more signal;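 further: score merges 667 nm spot intensity and signal to noise from triplicate slides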
[5] = target: Neurogenic locus notch homolog protein 2 (Homo sapiens) (UniProt Q04721); assay: Notch2 binders on small-molecule microarrays, primary screen, biochemical, small-molecule microarray, 635 nm fluorescence, stem cell growth factors (AID 1073); details: Notch2 binding, higher = more signal
[6] = target: Pro-neuregulin-1, membrane-bound isoform (Homo sapiens) (UniProt Q02297); assay: NRG1 binders on small-molecule microarrays, primary screen, psychiatric disease protein project, biochemical, small-molecule microarray, fluorescence 635/667 (AID 1075); details: NRG1 binding, 635 nm fluorescence, higher = more signal;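 further: score combines 667 nm spot fluorescence with signal to noise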
Pro-neuregulin-1, membrane-bound isoform (Homo sapiens), sequence (Q02297 whole entry, looked up, the tested form may be a part, canonical isoform): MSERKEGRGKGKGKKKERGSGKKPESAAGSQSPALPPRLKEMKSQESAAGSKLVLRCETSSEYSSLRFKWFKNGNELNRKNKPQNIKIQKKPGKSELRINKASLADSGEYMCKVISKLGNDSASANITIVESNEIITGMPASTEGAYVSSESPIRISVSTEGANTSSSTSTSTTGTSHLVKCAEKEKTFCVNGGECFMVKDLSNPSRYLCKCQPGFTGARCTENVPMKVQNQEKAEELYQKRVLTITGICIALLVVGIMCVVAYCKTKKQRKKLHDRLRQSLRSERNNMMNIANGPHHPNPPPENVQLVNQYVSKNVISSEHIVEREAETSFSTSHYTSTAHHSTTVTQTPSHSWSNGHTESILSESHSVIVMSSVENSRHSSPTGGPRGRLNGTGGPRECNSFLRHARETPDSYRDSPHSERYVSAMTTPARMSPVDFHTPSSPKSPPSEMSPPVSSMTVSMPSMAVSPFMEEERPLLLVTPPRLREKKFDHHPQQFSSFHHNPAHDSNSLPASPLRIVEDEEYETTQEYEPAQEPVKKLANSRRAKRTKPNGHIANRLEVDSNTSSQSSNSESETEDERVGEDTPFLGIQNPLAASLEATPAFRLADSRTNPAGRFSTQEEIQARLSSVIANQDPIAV

[7] = test system: Neuregulin-1 EGF-like domain; assay: binders of neuregulin-1 EGF-like domain, primary screen, biochemical, small-molecule microarray, 635 nm fluorescence (AID 1081); details: small-molecule microarray binding, higher = more signal;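 further: binding of the protein to compounds printed on small-molecule microarray slides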
[8] = FRG1 promoter luciferase signal modulators, primary screen, FRG1 inhibition for FSHD, cell-based, C2C12 myotubes, firefly/Renilla luciferase, luminescence (AID 1084); details: higher = more signal, called active from +8 up or from −8 down
[9] = binders of probe aFST on microarray, primary screen, stem cell growth factor project, biochemical, small-molecule microarray, fluorescence 635/667 (AID 1086); details: higher = more signal;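 further: score merges 667 nm fluorescence with signal-to-noise of each printed compound spot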
[10] = binders of probe aHhip on microarray, primary screen, stem cell growth factor project, biochemical, small-molecule microarray, fluorescence 635/667 (AID 1087); details: higher = more signal;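 further: score merges spot fluorescence at 667nm with spot signal to noise ratio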
[11] = test system: PRMT1 (protein arginine N-methyltransferase 1); assay: PRMT1 binders on small-molecule microarrays, primary screen, biochemical, small-molecule microarray, 635 nm fluorescence (AID 1088); details: small-molecule microarray binding, higher = more signal;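 further: binding of Prmt1 protein to compounds spotted on small-molecule microarray slides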
[12] = yeast growth modulation, basal conditions, primary screen, YJM789 clinical isolate, OD600, 24 h (AID 1089);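 further: growth of clinical yeast isolate S. cerevisiae YJM 789 seeded 1000 cells per well; test concentration not given here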; details: S. cerevisiae YJM789 growth, higher = more signal, called active from +8 up or from −8 down
[13] = fission yeast growth modulation, primary screen, strain 972, OD600, 24 h, no modulator (AID 1090);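 further: basal condition with compound alone and no growth modifier present; test concentration not given here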; details: S. pombe 972 growth, higher = more signal, called active from +8 up or from −8 down
[14] = S. cerevisiae growth modulation with rapamycin, primary screen, strain BY4716, OD600, 96 h (AID 1091); details: higher = more signal, called active from +8 up or from −8 down; further: test concentration not given here
[15] = target: Torsin-1A-interacting protein 2 (Homo sapiens) (UniProt Q8NFQ8); assay: LULL1 binders on small-molecule microarray, primary screen, cell lysate, human LULL1 lysate, 635/667 nm fluorescence (AID 1092); details: hLULL1 lysate binding, 635 nm fluorescence, higher = more signal;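 further: probe is lysate of COS7 cells overexpressing human LULL1; score merges per-feature 667 nm fluorescence with signal-to-noise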
Torsin-1A-interacting protein 2 (Homo sapiens), sequence (Q8NFQ8 whole entry, looked up): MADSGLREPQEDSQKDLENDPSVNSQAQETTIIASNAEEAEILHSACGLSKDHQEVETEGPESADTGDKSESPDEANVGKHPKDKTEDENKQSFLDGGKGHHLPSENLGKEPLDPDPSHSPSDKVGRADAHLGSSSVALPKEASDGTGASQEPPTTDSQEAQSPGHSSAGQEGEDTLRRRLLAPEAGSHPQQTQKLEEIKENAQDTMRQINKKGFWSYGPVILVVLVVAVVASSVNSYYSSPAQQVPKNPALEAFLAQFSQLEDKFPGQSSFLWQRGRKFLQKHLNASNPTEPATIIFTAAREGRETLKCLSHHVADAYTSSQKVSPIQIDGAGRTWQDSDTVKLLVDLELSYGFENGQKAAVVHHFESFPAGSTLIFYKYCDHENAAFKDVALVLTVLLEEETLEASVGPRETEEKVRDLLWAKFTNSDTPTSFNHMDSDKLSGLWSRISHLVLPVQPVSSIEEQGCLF

[16] = E. coli growth modulation, two-sided OD650, primary screen, E. coli filamentation project, strain DRC41, 24 h (AID 1093); details: OD650, 24 h, higher = more signal, called active from +8 up or from −8 down;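 further: MC1000 strain lacking acrAB efflux and sulA so SOS filamentation is blocked; test concentration not given here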
[17] = small-molecule microarray binders of probe aLefty2, primary screen, biochemical, biotinylated probe, 635/667 nm fluorescence (AID 1094); details: higher = more signal;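 further: score merges spot fluorescence near 667 nm with spot signal-to-noise ratio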
[18] = test system: Noggin (protein binding on small-molecule microarray); assay: Noggin binders on small-molecule microarray, primary screen, biochemical, 635/667 nm fluorescence (AID 1095); details: 635 nm fluorescence, higher = more signal;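 further: score merges 667 nm feature fluorescence with signal to noise over triplicate slides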
[19] = target: Neurogenic locus notch homolog protein 3 (Homo sapiens) (UniProt Q9UM47); assay: NOTCH3 binders on small-molecule microarray, primary screen, biochemical, 635/667 nm fluorescence (AID 1096); details: NOTCH3 binding, 635 nm fluorescence, higher = more signal
Neurogenic locus notch homolog protein 3 (Homo sapiens), sequence (Q9UM47 whole entry, looked up): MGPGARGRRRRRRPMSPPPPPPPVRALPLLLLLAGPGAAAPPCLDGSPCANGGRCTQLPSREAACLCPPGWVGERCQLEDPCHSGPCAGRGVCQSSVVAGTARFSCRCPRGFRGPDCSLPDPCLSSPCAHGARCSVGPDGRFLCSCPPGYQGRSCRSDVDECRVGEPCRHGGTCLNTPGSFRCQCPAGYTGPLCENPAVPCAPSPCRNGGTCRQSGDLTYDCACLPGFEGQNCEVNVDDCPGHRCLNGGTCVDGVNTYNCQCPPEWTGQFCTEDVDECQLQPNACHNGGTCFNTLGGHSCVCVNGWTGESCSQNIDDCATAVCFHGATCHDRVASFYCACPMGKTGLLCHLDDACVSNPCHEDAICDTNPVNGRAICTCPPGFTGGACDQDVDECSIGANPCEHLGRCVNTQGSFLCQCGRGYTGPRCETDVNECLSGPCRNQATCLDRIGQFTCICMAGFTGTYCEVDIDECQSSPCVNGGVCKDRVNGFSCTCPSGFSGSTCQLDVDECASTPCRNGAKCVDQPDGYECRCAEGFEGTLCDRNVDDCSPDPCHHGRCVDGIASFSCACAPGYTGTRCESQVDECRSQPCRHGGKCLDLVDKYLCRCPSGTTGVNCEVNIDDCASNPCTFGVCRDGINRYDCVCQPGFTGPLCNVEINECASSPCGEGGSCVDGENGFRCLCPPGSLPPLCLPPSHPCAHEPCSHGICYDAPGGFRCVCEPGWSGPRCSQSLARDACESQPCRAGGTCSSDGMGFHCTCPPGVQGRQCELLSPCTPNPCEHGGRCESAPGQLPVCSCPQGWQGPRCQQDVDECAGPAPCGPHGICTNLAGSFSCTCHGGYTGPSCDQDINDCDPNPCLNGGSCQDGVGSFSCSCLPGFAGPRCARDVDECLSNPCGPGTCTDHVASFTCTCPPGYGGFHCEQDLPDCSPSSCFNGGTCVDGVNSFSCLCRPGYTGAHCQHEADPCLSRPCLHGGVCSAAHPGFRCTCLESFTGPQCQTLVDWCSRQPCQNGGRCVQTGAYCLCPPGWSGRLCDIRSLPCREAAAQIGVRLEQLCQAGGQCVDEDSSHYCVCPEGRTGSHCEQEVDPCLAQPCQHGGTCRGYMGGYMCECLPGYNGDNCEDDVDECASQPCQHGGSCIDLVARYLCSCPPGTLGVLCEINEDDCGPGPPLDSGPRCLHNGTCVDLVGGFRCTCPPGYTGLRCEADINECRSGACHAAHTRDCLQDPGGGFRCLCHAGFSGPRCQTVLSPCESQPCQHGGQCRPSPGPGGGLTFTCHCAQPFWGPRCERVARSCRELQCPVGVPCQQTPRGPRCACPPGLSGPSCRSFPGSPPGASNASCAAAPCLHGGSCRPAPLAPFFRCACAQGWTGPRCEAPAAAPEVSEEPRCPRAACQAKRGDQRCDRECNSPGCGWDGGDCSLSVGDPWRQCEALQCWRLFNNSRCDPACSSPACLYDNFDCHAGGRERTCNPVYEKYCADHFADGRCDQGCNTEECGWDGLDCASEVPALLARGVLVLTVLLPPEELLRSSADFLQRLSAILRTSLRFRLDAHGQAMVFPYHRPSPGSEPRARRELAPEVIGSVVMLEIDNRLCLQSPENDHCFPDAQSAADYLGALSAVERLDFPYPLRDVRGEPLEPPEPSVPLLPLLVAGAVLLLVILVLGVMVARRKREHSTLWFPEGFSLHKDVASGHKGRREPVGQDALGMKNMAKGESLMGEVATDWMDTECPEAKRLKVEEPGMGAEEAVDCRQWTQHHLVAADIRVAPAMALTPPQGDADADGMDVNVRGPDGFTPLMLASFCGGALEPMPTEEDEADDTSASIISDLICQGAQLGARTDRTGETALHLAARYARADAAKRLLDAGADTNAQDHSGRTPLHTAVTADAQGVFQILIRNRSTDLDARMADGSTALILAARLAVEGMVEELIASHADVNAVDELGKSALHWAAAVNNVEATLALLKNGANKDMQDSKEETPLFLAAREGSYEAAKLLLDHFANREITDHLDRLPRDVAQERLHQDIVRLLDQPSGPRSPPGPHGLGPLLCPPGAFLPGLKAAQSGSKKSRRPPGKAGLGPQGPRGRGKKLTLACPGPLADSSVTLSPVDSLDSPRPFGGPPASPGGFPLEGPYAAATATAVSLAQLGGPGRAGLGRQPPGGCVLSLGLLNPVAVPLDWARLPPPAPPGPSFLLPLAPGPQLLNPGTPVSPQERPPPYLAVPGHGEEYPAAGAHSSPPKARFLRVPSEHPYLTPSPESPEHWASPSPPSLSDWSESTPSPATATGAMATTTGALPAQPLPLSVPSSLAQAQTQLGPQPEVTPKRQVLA

[20] = small-molecule microarray binders of probe aEGFR, primary screen, biochemical, biotinylated probe, 635/667 nm fluorescence (AID 1097); details: higher = more signal;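 further: probe is a biotinylated anti-EGFR antibody binding compounds printed on slides; score combines fluorescence near 667 nm and signal to noise of each spot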

SMILES	composite z-score [1]	composite z-score [2]	composite z-score [3]	composite z-score [4]	composite z-score [5]	composite z-score [6]	composite z-score [7]	z-score [8]	composite z-score [9]	composite z-score [10]	composite z-score [11]	z-score [12]	z-score [13]	z-score [14]	composite z-score [15]	z-score [16]	composite z-score [17]	composite z-score [18]	composite z-score [19]	composite z-score [20]
C=CC[C@@]1(C(=O)NCCCOC)N=C(c2ccc(OCCCO)cc2)O[C@@H]1c1ccccc1N=[N+]=[N-]	0.165	0.252	0.0442	0.469	0.798	1.67	1.21	2.26 (inactive)	1.06	-0.0645	1.14	0.339 (inactive)	0.561 (inactive)	-0.441 (inactive)	3.09	1.24 (inactive)	0.085	0.794	0.681	-0.019
CC(c1ccccc1)C(O)C1C=CC2C(=O)N(C)C(=O)C2N1Nc1ccccc1 (stereo not given)	0.799	-0.146	0.362	0.796	1.63	1.43	1.25	0.796 (inactive)	0.814	0.0578	1.33	0.188 (inactive)	0.669 (inactive)	0.419 (inactive)	2.99	-0.689 (inactive)	0.445	-0.194	1.14	0.0849
NC(=O)NCC#Cc1ccc2c(c1)[C@]1(C(=O)N2)[C@H](c2ccccc2OCCO)N2[C@H](c3ccccc3)[C@H](c3ccccc3)OC(=O)[C@H]2[C@@H]1C(=O)NC[C@H](O)c1ccccc1	-0.0058	1.37	-0.085	0.262	-0.667	0.319	-0.32	-0.308 (inactive)	-0.312	-0.122	0.415	1.5 (inactive)	1.32 (inactive)	3.89 (inactive)	1.06	2.36 (inactive)	0.448	-0.0053	-0.112	-0.162
CCCCCCCCCCC(O)C1C=CC2C(=O)N(c3ccccc3)C(=O)C2N1Nc1ccc(C#N)cc1 (stereo not given)	0.356	0.179	-0.0262	0.696	1.18	1.73	0.98	1.05 (inactive)	0.647	0.0626	1.37	0.614 (inactive)	0.53 (inactive)	2.57 (inactive)	3.36	-0.983 (inactive)	0.12	0.0931	1.09	0.0288
CCCC=C(CCC)[C@@H](NC(=O)C(C)(C)C)c1ccc(C(=O)OC)cc1	0.488	-0.495	0.202	0.0431	1.45	0.992	0.883	-4.15 (inactive)	1.26	-0.115	0.0225	0.647 (inactive)	1.51 (inactive)	1.68 (inactive)	3.12	-0.447 (inactive)	0.498	-0.383	0.803	-0.0023
